Test results from publication PMC5836133, “The intracellular immune receptor Rx1 regulates the DNA-binding activity of a Golden2-like transcription factor”.
The full ranking holds about 16,000 sequences; the median of “e-score” is about -0.044, and the highest 2% start at about 0.38. For the sample, the highest values were picked, then their nearest neighbours and some sequences at random.

Target: T1, GST-NbGlk1(82-244) (Nicotiana benthamiana)
T1 chain: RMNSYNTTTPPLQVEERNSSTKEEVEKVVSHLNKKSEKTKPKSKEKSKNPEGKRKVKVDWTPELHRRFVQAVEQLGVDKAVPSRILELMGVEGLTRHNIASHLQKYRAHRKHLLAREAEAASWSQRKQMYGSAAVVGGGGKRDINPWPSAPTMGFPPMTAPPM
Experiment: protein-binding microarray; NbGlk1 is a Golden2-like transcription factor of Nicotiana benthamiana; high values mean tight binding
Settings: protein: recombinant; tags: GST (pTH6838); dsDNA, one strand shown

Sequence | binding signal [E-score]
AACCGGAT | 0.233 ± 0.0852
ATCTGCAT | 0.31 ± 0.0522
AATATTCT | 0.313 ± 0.0605
ATATTTTG | 0.274 ± 0.0771
AGGCGATC | 0.3174 ± 0.0029
AATCCGGA | 0.42 ± 0.0333
AGATCCTA | 0.314 ± 0.00874
ATCTCCAT | 0.335 ± 0.0406
ATCGGCAA | 0.216 ± 0.00468
AAGATACT | 0.2834 ± 0.00149
AGTATCTG | 0.339 ± 0.041
ATTCGTAA | 0.208 ± 0.00392
ATTCTTAA | 0.276 ± 0.0327
ATCTCTTG | 0.379 ± 0.0245
ATTCCCCA | 0.256 ± 0.075
CAGATTAC | 0.47655 ± 0.000118
CACAAATC | 0.274 ± 0.0179
AATCCGTA | 0.337 ± 0.0439
AGCGATCC | 0.274 ± 0.0142
ATATCCCC | 0.36 ± 0.0106
AAATCAAC | 0.349 ± 0.0103
AAATCACT | 0.26 ± 0.0391
AAATTTCG | 0.332 ± 0.0714
AGCAATCG | 0.308 ± 0.0291
AGTGGATA | 0.257 ± 0.0756

Sequence | binding signal [E-score]
CAATCTTC | 0.294 ± 0.0422
ATAGATAC | 0.26 ± 0.0116
ACGATTCT | 0.362 ± 0.0226
CACAGATA | 0.28 ± 0.0657
CACGATTA | 0.202 ± 0.0336
ATCCTTTA | 0.274 ± 0.0111
AGAATCAC | 0.373 ± 0.0542
ATATTCGA | 0.293 ± 0.0238
CAAATCCG | 0.389 ± 0.00882
ATGGGAAT | 0.296 ± 0.0441
AAAGATAC | 0.21 ± 0.0674
AATCTCAG | 0.428 ± 0.00714
AAAGATTA | 0.318 ± 0.0346
AAAATTTA | 0.248 ± 0.0263
AATACGTG | 0.216 ± 0.0545
AGCGATCG | 0.204 ± 0.00262
ATCTCGTG | 0.357 ± 0.0779
ATATACAG | 0.262 ± 0.0848
ATCTTCTC | 0.311 ± 0.013
AGAGGAAT | 0.21 ± 0.0368
ATCCACAA | 0.29 ± 0.0043
AATGCAAT | 0.303 ± 0.0228
AATTCTGC | 0.204 ± 0.0116
AATCCGAG | 0.384 ± 0.0199
ACGGAAAT | 0.345 ± 0.0654

Sequence | binding signal [E-score]
AAAATTCG | 0.282 ± 0.0182
AAGATTGT | 0.297 ± 0.0412
CAGATCGC | 0.417 ± 0.00441
ATCTCATA | 0.291 ± 0.0411
AAGATTAT | 0.288 ± 0.039
AGATCTCC | 0.441 ± 0.0151
ATCTGTTA | 0.295 ± 0.102
AATCCACA | 0.419 ± 0.00571
AAGAATAT | 0.331 ± 0.00702
ATAAATCC | 0.244 ± 0.0187
AGAGATAT | 0.391 ± 0.0365
AAGATCCT | 0.339 ± 0.00784
CAGATTGC | 0.4754 ± 0.00468
CAAATCTC | 0.426 ± 0.0426
CAGAGATC | 0.312 ± 0.0606
ATATGCAC | 0.266 ± 0.0704
ACACAAAT | 0.204 ± 0.00827
ATAGTAAT | 0.315 ± 0.0567
AATCCAAG | 0.394 ± 0.00595
ATATCTTA | 0.408 ± 0.0113
ATTATCCC | 0.261 ± 0.0646
AATATACG | 0.253 ± 0.0484
ACCAGATC | 0.2 ± 0.124
ACATGGAT | 0.276 ± 0.0921
AGGGGAAT | 0.32 ± 0.0496

Sequence | binding signal [E-score]
ATTGCAAA | 0.212 ± 0.0169
ATTCCAAC | 0.2142 ± 0.000545
ATCCCCGG | 0.256 ± 0.0142
ATTTCTCA | 0.248 ± 0.108
AATCAGAG | 0.229 ± 0.0948
AATCGCTG | 0.234 ± 0.00581
AATTGGAT | 0.2 ± 0.0585
AGACAATC | 0.3189 ± 0.000404
AATCCCTC | 0.293 ± 0.0225
CAGAATCG | 0.33 ± 0.0217
ATTGCGCG | 0.378 ± 0.00773
ATATCCCG | 0.317 ± 0.0686
AATCCCCA | 0.346 ± 0.00463
AATTCTGT | 0.223 ± 0.0117
AAATATAG | 0.237 ± 0.00681
ACGCGTAT | 0.211 ± 0.0436
ATCCGCGC | 0.215 ± 0.0363
ATCGGTAA | 0.201 ± 0.0464
ATATTTCC | 0.369 ± 0.00928
AAATCTTA | 0.44 ± 0.0386
AATCCTGG | 0.3628 ± 0.00311
AAGATATC | 0.4749 ± 0.00348
AATCGCAG | 0.224 ± 0.0787
ATTCCGAG | 0.275 ± 0.0409
ATGCAAAT | 0.299 ± 0.0135

Sequence | binding signal [E-score]
AGTTGGAT | 0.269 ± 0.0791
AAGATTGC | 0.443 ± 0.0277
ACGAAAAT | 0.272 ± 0.0271
ATCTGATG | 0.241 ± 0.0502
ACGAGATA | 0.2747 ± 0.00202
ATCGGAAA | 0.25 ± 0.0729
CAAATTCA | 0.203 ± 0.0475
AAGATTCA | 0.205 ± 0.0308
AATCGAGC | 0.207 ± 0.052
ATCTGATA | 0.345 ± 0.00479
ATCTCTTC | 0.286 ± 0.00741
ATTCTGTA | 0.271 ± 0.104
AATCATAT | 0.28 ± 0.0597
AAGATTTG | 0.3926 ± 0.000402
AATCGCAC | 0.296 ± 0.0196
ATCTCGAA | 0.367 ± 0.06
AACAGGAA | 0.207 ± 0.0723
AGATCCAC | 0.287 ± 0.0119
AAATTCTC | 0.283 ± 0.0053
ATGGTATC | 0.2 ± 0.0619
AGATCCGA | 0.307 ± 0.0187
ATAATCAC | 0.214 ± 0.0373
AATCCAGT | 0.398 ± 0.00993
AATCCAAT | 0.408 ± 0.0114
AAATCGAG | 0.288 ± 0.0697

Sequence | binding signal [E-score]
AATCAAGG | 0.258 ± 0.0284
AAAAATCA | 0.336 ± 0.0224
ATTTCCTA | 0.358 ± 0.0333
ACCTGGAT | 0.224 ± 0.0187
ATACGAGA | 0.231 ± 0.0125
AGATTGTG | 0.421 ± 0.0279
AGATTACA | 0.477 ± 0.0126
AAGATCGC | 0.398 ± 0.00727
ACCCAGAT | 0.247 ± 0.0788
AAAGCGAT | 0.215 ± 0.0733
ATTACCCA | 0.234 ± 0.0351
AATTCTCT | 0.225 ± 0.0473
ATCACATA | 0.212 ± 0.0312
AATTCTAT | 0.22 ± 0.114
ATCCTATC | 0.258 ± 0.104
AAAGATTC | 0.401 ± 0.00855
ATCCTGTG | 0.205 ± 0.0418
AAATCGGC | 0.302 ± 0.0126
ATCAGTAA | 0.214 ± 0.0917
ACGATTTG | 0.264 ± 0.0306
ACAGATTC | 0.429 ± 0.0275
AAATCTAA | 0.4499 ± 0.000584
ATTTCAAG | 0.23 ± 0.00665
AATCCCAG | 0.342 ± 0.0163
AAATCCCG | 0.435 ± 0.00616

Sequence | binding signal [E-score]
AAATCTCA | 0.444 ± 0.0165
AAGAATCT | 0.449 ± 0.0147
AGATCGCT | 0.346 ± 0.00634
ATCGCAGA | 0.23 ± 0.0112
ATCTATGA | 0.247 ± 0.0113
ATTCCTTG | 0.228 ± 0.115
ATTTCACG | 0.242 ± 0.0818
AATCTGAT | 0.414 ± 0.0225
AATCGACG | 0.243 ± 0.0212
ATCTCAAA | 0.337 ± 0.00799
AAATTTCC | 0.305 ± 0.0382
ATTCCATA | 0.257 ± 0.00403
ATTCTGCA | 0.266 ± 0.0788
AATCACAA | 0.346 ± 0.0519
ACGGATTC | 0.405 ± 0.00859
AATCACGG | 0.256 ± 0.0042
ATTACAAA | 0.302 ± 0.0597
AATCGAAG | 0.285 ± 0.0157
AGATATTC | 0.451 ± 0.0112
CAATCTAA | 0.351 ± 0.0122
AAATCATT | 0.223 ± 0.00449
AAATCCCT | 0.354 ± 0.00608
